The values that follow come from PubChem BioAssay (Tox21).

Values joined by “and” are separate entries in the source; they are usually repeats but may differ in a detail not shown here. Identical values can stand only once. Records with an inconclusive call do not appear. Active and inactive are the calls of the source. Unless noted, calls come from the whole dose curve; as a rule, active = well fitted curve in the direction sought with a large enough effect in the repeat runs; inconclusive = weak or mixed curves; inactive = no such curve, though single readings can be large; an effect the other way counts as inactive or inconclusive.

Experiment [1] in a line: qHTS assay to identify small molecule agonists of the vitamin D receptor (VDR) signaling pathway - cell viability counter screen (AID 743224). Note: series mostly up to about 63 µM; nearly all actives have a fitted effect of over 50% in size. A digest of the protocol:
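Compounds were pin-transferred onto VDR-bla cells plated 4 h earlier; following 16 h incubation at 37C, cell viability was quantified by CellTiter-Glo luminescence after 30 min at room temperature.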

Experiment [2] in a line: qHTS assay to identify small molecule antagonists of the vitamin D receptor (VDR) signaling pathway - cell viability counter screen (AID 743225). Note: nearly all actives have a fitted effect of over 50% in size. A digest of the protocol:
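Luminescent cell viability (CellTiter-Glo) in VDR-bla HEK 293T cells after 16 h compound exposure at 37C in the presence of 3 nM final 1-alpha,25-dihydroxy vitamin D3.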
Background: In qHTS, concentration-response curves come from the screen itself.

The nature of experiment [3]: qHTS assay to identify small molecule agonists of the NFkB signaling pathway (AID 1159509; active = well fitted curve in the direction sought with a large enough effect in the signal ratio in the repeat runs, not every such curve was filed as active; the % refers to the signal ratio; note: series mostly up to about 61 µM). A digest of the protocol:
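Beta-lactamase reporter assay run in quantitative high-throughput format on an NF-kB-responsive ME-180 line, with 5 hr compound treatment and a FRET-based blue/green fluorescence readout.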

The nature of experiment [4]: qHTS assay to identify small molecule agonists of the NFkB signaling pathway - cell viability counter screen (AID 1159515; calls by dose curve; note: series mostly up to about 61 µM; nearly all actives have a fitted effect of over 55% in size). A digest of the protocol: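 Parallel cytotoxicity counter screen in ME-180 cells carrying an NFkB-response-element beta-lactamase reporter, 2,000 cells/well. Compound exposure lasted 5 hr at 37 C, 5% CO2. Cell viability was quantified by CellTiter-Glo luminescence.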

The nature of experiment [5]: qHTS assay to identify small molecule agonists of the endoplasmic reticulum stress response signaling pathway (AID 1159516; active = well fitted activation curve with a large enough effect in the signal ratio in the repeat runs, not every such curve was filed as active; the % refers to the signal ratio). Summed up: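 Using a HeLa line with an ESRE-driven beta-lactamase gene, agonist activity was measured by FRET substrate fluorescence (460 and 530 nm emission) after cells were treated with compounds for 5 hr at 37 C and 5% CO2.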
The nature of experiment [6]: qHTS assay to identify small molecule agonists of the endoplasmic reticulum stress response signaling pathway - cell viability counter screen (AID 1159517; calls by dose curve;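 note: HeLa cells carrying an ER stress response element beta-lactamase reporter; series mostly up to about 61 µM; nearly all actives have a fitted effect of over 50% in size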). A digest of the protocol: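 After overnight attachment, ESRE-bla HeLa cells were treated with Tox21 library compounds for 5 hr. CellTiter-Glo luminescence, read 30 min post-addition at room temperature, reported viability.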

Experiment [7] in a line: qHTS assay to identify small molecule antagonists of the retinoid-related orphan receptor gamma (ROR-gamma) signaling pathway - cell viability counter screen (AID 1159520). Note: nearly all actives have a fitted effect of over 50% in size. A digest of the protocol:
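Cytotoxicity was read from cellular ATP (CellTiter-Glo luminescence) after 16 hr at 37 C with 1 uM doxycycline induction. The inducer was added 2 hr after compound transfer to Tet-on ROR gamma CHO cells.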

For experiment [8], the target named is Nuclear receptor ROR-gamma (Homo sapiens) (UniProt P51449). Put plainly: qHTS assay to identify small molecule antagonists of the retinoid-related orphan receptor gamma (ROR-gamma) signaling pathway (AID 1159521). A digest of the protocol: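 CHO cells expressing RORγ under a TET-on promoter, luciferase under RORE control. Dox 1 uM final, 16 h; compounds added 2 h prior. Luminescence decrease measured.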

Experiment [9] in a line: qHTS assay to identify small molecule agonists of the AP-1 signaling pathway - cell viability counter screen (AID 1159525; calls by dose curve; note: nearly all actives have a fitted effect of over 55% in size). A digest of the protocol:
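Intracellular ATP by Cell Titer Glo luminescence (30 min, RT) in the same ME-180 AP-1-bla wells after the 5 h compound exposure at 37 °C. Normalised to tetra n-octyl ammonium bromide and DMSO controls.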

Experiment [10] in a line: qHTS assay to identify small molecule agonists of the AP-1 signaling pathway (AID 1159526; calls by dose curve).
Experiment [11] has as its target Retinoic acid receptor RXR-alpha (Homo sapiens) (UniProt P19793). Put plainly: qHTS assay to identify small molecule agonists of the RXR signaling pathway (AID 1159527; calls by dose curve; note: nearly all actives have a fitted effect of over 35% in size). A digest of the protocol: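 Beta-lactamase reporter assay, agonist format. Engineered HEK 293T line, charcoal-stripped FBS at 2%, overnight (16 hr) exposure, fluorescence at 460 and 530 nm after 405 nm excitation.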

A short description of experiment [12]: qHTS assay to identify small molecule agonists of the RXR signaling pathway - cell viability counter screen (AID 1159529). Summed up:
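Same-well viability check after the LiveBLAzer FRET read: CellTiter-Glo added, luminescence measured after 30 min at room temperature. Reporter HEK 293T cells had been treated with compounds for 16 hr following a 5 hr preincubation.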

Experiment [13] is described as follows: qHTS assay to identify small molecule antagonists of the retinoid acid receptor (RAR) signaling pathway - cell viability counter screen (AID 1159551). Note: nearly all actives have a fitted effect of over 35% in size. Summed up: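 ATP-based viability, C3RL4 cells, 6 h at 37 C with 1 uM final retinol co-added after compound; luminescence read 30 min post CellTiter-Glo, RT.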
Experiment [14] in a line: qHTS assay to identify small molecule agonists of the retinoic acid receptor (RAR) signaling pathway (AID 1159553). Note: potency is the fitted concentration of half-maximal effect. Summed up: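 Quantitative high-throughput format: the Tox21 10K library was tested on C3RL4 RARE-luciferase cells for 6 hr at 37 C and 5% CO2, with luminescence measured after a 30 min room-temperature reagent step.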
A short description of experiment [15]: qHTS assay to identify small molecule antagonists of the retinoic acid receptor (RAR) signaling pathway (AID 1159552; note: nearly all actives have a fitted effect of over 50% in size). Summed up:
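Readout: luciferase luminescence, 30 min post-reagent at RT. Setup: C3RL4 RARE reporter cells, compounds plus retinol 1 uM final, 6 hr incubation at 37 C and 5% CO2.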

Experiment [16] in a line: qHTS assay to identify small molecule antagonists of the estrogen related receptor (ERR) signaling pathway - cell viability counter screen (AID 1224818).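 Note: series mostly up to about 46 µM; viability measured after 17.5 h of compound exposure.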 A digest of the protocol:
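Quantitative high-throughput viability counter screen in ERR cells. Compounds (DMSO) incubated 17.5 h at 37 C; read-out was CellTiter-Fluor fluorescence.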

Experiment [17] is described as follows: qHTS assay to identify small molecule antagonists of the estrogen related receptor signaling pathway with the pleiotropic PPARgamma coactivator (PGC) cell viability counter screen (AID 1224822; note: series mostly up to about 46 µM). A digest of the protocol: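 Cytotoxicity in the PGC/ERR cell line is assessed with CellTiter-Fluor, read as fluorescence intensity 30 min after reagent addition, following 17.5 h compound treatment at 37 C.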

Sequence of Retinoic acid receptor RXR-alpha (Homo sapiens) (P19793 whole entry, looked up): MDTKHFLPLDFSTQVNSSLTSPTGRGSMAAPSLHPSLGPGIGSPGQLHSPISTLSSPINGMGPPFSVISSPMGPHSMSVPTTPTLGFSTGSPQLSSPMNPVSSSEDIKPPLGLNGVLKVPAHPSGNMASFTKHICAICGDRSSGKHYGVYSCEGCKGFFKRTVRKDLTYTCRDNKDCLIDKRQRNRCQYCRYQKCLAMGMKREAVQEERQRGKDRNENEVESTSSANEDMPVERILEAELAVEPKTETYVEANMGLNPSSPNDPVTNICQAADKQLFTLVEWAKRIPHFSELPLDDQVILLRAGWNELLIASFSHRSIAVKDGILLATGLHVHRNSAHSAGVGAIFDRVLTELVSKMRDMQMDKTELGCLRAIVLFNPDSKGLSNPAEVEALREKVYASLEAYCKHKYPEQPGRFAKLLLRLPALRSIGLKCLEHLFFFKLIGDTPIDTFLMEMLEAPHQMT

In the case of `CN1C(=O)N(C)C(O)C1O` (centres undefined), the Potency result in experiment [1], in experiment [2], in [8], in [9], in experiment [11] and in experiment [12] was “inactive” each time. The Potency entry in experiment [14] was “inactive”. The compound was called inactive in experiment [3], in experiment [4], in experiment [5], in [6], in experiment [7] and in [10]. The compound was called inactive in experiment [13].

Consider `COC(=O)CCSCCC(=O)OC`, for which the Potency result in [1], in [8], in experiment [9], in experiment [11], in [12] and in experiment [14] was “inactive” throughout. The result in experiment [3], in experiment [4], in [5], in experiment [6], in experiment [7] and in [10] was inactive. Besides, in [13], the compound was called inactive.

Take `Cc1c(O)cccc1O`: the Potency result in experiment [1], in experiment [2], in experiment [8], in experiment [9], in [11] and in experiment [12] was “inactive” in each case. Further, the Potency result in experiment [14] was “inactive”. In addition, the compound was classed as inactive in [3], in experiment [4], in experiment [5], in experiment [6], in [7] and in [10]. In [13], the call was inactive.

Consider `CCCC(=O)O[C@]1(C(=O)CO)CC[C@H]2[C@@H]3CCC4=CC(=O)CC[C@]4(C)[C@H]3[C@@H](O)C[C@@]21C`, for which the Potency result in experiment [1], in experiment [2], in experiment [8], in experiment [9], in experiment [11] and in experiment [12] was “inactive” in each case. For the same compound, the Potency result in experiment [14] is “inactive”. For the same compound, the compound was called inactive in experiment [3], in experiment [4], in experiment [5], in [6], in [7] and in [10]. Besides, the compound was called inactive in [13].

As for `CCc1cccc2c(CCO)c[nH]c12`, the Potency entry in [1], in experiment [2], in experiment [8], in experiment [9], in [11] and in [12] was “inactive” each time. Further, the Potency result in experiment [14] was “inactive”. In addition, the outcome in [3], in [4], in [5], in experiment [6], in experiment [7] and in [10] was inactive. The result in experiment [13] was inactive.

As to `O=c1cc(-c2ccccc2)oc2ccccc12`, the Potency entry in experiment [1], in experiment [2], in [9], in experiment [12] and in experiment [15] was “inactive” in each case. The call in experiment [3], in [4], in experiment [5], in experiment [6], in experiment [7] and in experiment [10] was inactive. Moreover, the call in experiment [13], in experiment [16] and in experiment [17] was inactive. For the same compound, the Potency in [14] was 3.44 µM (active) and 858 nM (active).

Regarding `Cc1[nH]c(=O)c(C#N)cc1-c1ccc2nccn2c1`, the Potency entry in [1], in experiment [2], in [8], in experiment [9], in experiment [11] and in experiment [12] was “inactive” in each case. Moreover, the Potency result in [15] and in experiment [14] was “inactive” each time. Besides, the outcome in [3], in [4], in experiment [6], in experiment [7], in experiment [10] and in [13] was inactive. The outcome in experiment [16] and in experiment [17] was inactive.

For `Cc1sccc1Br`, the Potency result in experiment [1], in [2], in experiment [8], in experiment [9], in experiment [11] and in experiment [12] was “inactive” throughout. Also, the Potency result in experiment [14] was “inactive”. Besides, the outcome in experiment [3], in experiment [4], in [5], in experiment [6], in [7] and in experiment [10] was inactive. Further, the outcome in [13] was inactive.
